USP28 inh: inhibitors of human USP28 deubiquitinase | 3% of 47,000 active | purified USP28, Ub-rhodamine cleavage fluorescence, 30 min | inhibition, % at 25 µM | Q96RU2
USP30 block: human USP30 deubiquitinase inhibition. Q70CQ3. purified USP30, Ub-rhodamine cleavage fluorescence. inhibition, % at 25 µM. 5.3% of 47,000 active. AID 1645860
Target sequence (Q70CQ3 whole entry, looked up): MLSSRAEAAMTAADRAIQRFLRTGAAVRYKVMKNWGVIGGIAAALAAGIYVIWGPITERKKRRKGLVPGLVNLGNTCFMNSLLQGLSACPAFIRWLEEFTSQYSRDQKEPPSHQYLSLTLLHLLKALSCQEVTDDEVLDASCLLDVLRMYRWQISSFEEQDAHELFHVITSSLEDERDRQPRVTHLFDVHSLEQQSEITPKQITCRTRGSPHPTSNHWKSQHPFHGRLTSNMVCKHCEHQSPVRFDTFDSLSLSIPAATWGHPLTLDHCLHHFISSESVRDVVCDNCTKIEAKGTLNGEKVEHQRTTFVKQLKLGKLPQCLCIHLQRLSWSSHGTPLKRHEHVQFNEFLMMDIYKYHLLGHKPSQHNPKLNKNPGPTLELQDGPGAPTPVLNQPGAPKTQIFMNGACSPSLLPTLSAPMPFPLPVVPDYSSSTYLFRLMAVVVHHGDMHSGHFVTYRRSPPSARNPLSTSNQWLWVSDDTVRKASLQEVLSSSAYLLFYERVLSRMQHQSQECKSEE
USP17 inh: human USP17-like deubiquitinase inhibition; inhibition, % at 50 µM; A8MUK1; purified USP17, Ub-rhodamine cleavage fluorescence, 3 h; 6.5% of 47,000 active
Of the large screens only hits and unclear results are named; the others gave an inactive call. A selection: hits, their analogues and other compounds. The true share with any hit is near 11%. Cut-off read from the data, not from the text of the source: active = inhibition above about 30%; inactive = the rest.

O=C(NC1CC1)c1nc(C(=O)N2CCN(C3CCCCC3)CC2)cs1	none
COc1ccc(-c2nnn(CC(=O)N(c3ccc4c(c3)OCCO4)C(C(=O)NCC3CCCO3)c3ccc(F)cc3)n2)cc1OC (centres undefined)	none
Fc1cnc(N2C[C@H](Oc3cccnc3)[C@H]3OCCC[C@H]32)nc1	none
CCOC(=O)N1CCC(NCc2c(C(=O)O)n(Cc3ccc(F)cc3Cl)c3ccccc23)CC1	none
O=C(Nc1cccnc1)c1cc(F)cc(F)c1	none
COc1ccc(CNC(=O)c2cc3ccccc3cc2OC)cc1OC	none
O=C(NC1CCCCC1)C1CN(S(=O)(=O)c2ccccc2F)CC12CCOCC2 (centres undefined)	none
O=C(Cc1ccccc1)Nc1cc(-c2nc3cnccc3o2)ccc1Cl	none
Cc1ccc2c(c1)N(C)C(=O)c1cc(NC(=O)c3ccc(F)cc3)ccc1O2	USP30 block 88.9
O=C(Nc1nnc2n1CCCS2)c1ccc(Cl)cc1	none
CCC(Sc1nc2c(=O)[nH]cnc2n1C)C(=O)Nc1ccc(C(C)C)cc1 (centres undefined)	none
CC(C)CCN1Cc2c(C(=O)Nc3cccnc3)ncn2-c2ccccc2S1(=O)=O	none
CCN(CC)C(=O)Cn1c(C2CC(=O)N(Cc3ccc(F)cc3)C2)nc2ccccc21 (centres undefined)	none
O=C(O)c1ccc(CN(Cc2ccccc2)S(=O)(=O)c2ccc(Cl)cc2)cc1	none
Cc1ccc(NC(=O)c2c3c(nc4ccccc24)CCCCC3)c(C)c1	USP30 block 35, USP17 inh 74
NC(N)=NCCC(=O)N1CCn2nc(-c3ccc4ccccc4c3)cc2C1	USP28 inh 45, USP30 block 40
COc1ccc(-c2nnc(NC(=O)c3cccc(SC)c3)o2)cc1	none
Cc1nc(C)c(C(=O)Nc2nc3ccccc3[nH]2)s1	none (no result: USP28 inh, USP30 block)
COc1cccc(Cn2c(=O)c3cnc(-c4ccncc4)nc3n(C)c2=O)c1	none
O=C(NCCN1CCOCC1)c1nc2c(s1)CCCN2C(=O)C1CC1	none
CCOc1ccc2c(c1)c(=O)c(C(=O)c1ccccc1)cn2CC(=O)Nc1ccccc1	USP17 inh 60.2
COc1cc(C(=O)NCc2ccc(-c3nc4cnccc4o3)cc2)cc(OC)c1OC	none
O=C(Nc1ccc([N+](=O)[O-])cc1)c1cccnc1N1CCOCC1	none
Cc1[nH]c2ccccc2c1C(=O)CSc1nnc(-c2cccc(S(=O)(=O)N3CCOCC3)c2)n1-c1ccc(F)cc1	none
Cc1ccc(CNC(=O)[C@@H](NC(=O)C2CCN(C(=O)[C@@H](N)Cc3ccccc3)CC2)C(C)C)cc1	USP30 block 30.5
COc1ccc(C)cc1NC(=O)c1c2c(nc3ccccc13)CCN(Cc1ccccc1)C2	none
CCN(CC)CCNc1nnc(-c2nnc(C3CC3)o2)c2ccccc12	none
CN1[C@@H](CCC(=O)N2CCN(c3ccccn3)CC2)CNC(=O)[C@@H]2[C@H]1CCN2Cc1ccc(O)cc1	USP28 inh 56, USP30 block 46
CCOc1ccc2c(c1)c(=O)c(C(=O)c1ccccc1)cn2CC(=O)Nc1ccc2c(c1)OCCO2	USP30 block 68.9
Cc1cccc(NC(=O)c2nc3c(=O)[nH]c4cc(C)ccc4n3n2)c1	USP17 inh 34.7
COc1cccc(CNC(=O)CCC2=NS(=O)(=O)c3ccccc3N2)c1	none
O=C(Nc1ccc(-c2nnc3n2CCCCC3)cc1)c1ccc2c(c1)OCO2	USP28 inh 71
CSc1nnc(COc2cccc3ccc(C)nc23)n1C	none
O=C(/C=C/c1ccco1)c1cccc([N+](=O)[O-])c1	USP28 inh 46, USP17 inh 83
COc1ccccc1-n1c(SCC(=O)N2CCc3ccccc32)nnc1-c1ccncc1	none
Cn1c(C(=O)NCc2ccc(F)cc2)cc2sc(Cl)cc21	USP30 block 33.6
CCN1C[C@H]2CCN(Cc3cccnc3)CC[C@H]2S1(=O)=O	none
O=C(CN1C(=O)C(c2ccccc2)Oc2cccnc21)NCCCN1CCCCCC1 (centres undefined)	USP17 inh 41
O=C(CCCC1=NS(=O)(=O)c2ccccc2N1)Nc1cccc(C(F)(F)F)c1	none
CC(C)c1ccccc1NC(=O)Cc1cccc2cccnc12	none
COc1cc(NC(=O)c2cccnc2)ccc1NC(=O)c1cc2ccccc2o1	USP17 inh 39
O=C(CCSc1ccccc1)Nc1ccc(Oc2ccccc2)cc1	USP17 inh 42.2
O=C(Nc1cccnc1)c1nc2c(s1)CCN(C(=O)Cc1ccccc1)CC2	none
O=C(COc1nsnc1N1CCOCC1)Nc1ccc(F)c(F)c1	USP30 block 56.9

High-throughput results from PubChem BioAssay.
